# Screening data deposited in PubChem BioAssay by National Center for Advancing Translational Sciences (NCATS).
# Cruzain inh noDet – blocks cruzain activity in detergent-free assay | P25779 | purified cruzain, Z-FR-AMC fluorescence, no detergent | Potency, µM, for the others: max response, negative = inhibition, hits mostly inhibitors | hit rate 2.3% among 200,000 | AID 1476;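 note: plate controls were enzyme without inhibitor for no effect and buffer without enzyme for full effect; nearly all actives have a fitted effect of over 40% in size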
# Target sequence (P25779 123-467 limits assumed): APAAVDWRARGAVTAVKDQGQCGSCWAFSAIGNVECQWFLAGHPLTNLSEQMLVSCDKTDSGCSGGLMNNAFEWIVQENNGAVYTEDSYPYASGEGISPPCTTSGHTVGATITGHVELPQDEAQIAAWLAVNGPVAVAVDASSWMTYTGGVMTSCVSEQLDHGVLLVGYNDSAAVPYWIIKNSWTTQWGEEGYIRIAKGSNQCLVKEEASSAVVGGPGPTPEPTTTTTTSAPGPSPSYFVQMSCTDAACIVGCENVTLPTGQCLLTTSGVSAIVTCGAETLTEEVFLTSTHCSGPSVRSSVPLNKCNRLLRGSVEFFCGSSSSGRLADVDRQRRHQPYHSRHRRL
#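 Purified cruzain at 1.5 nM, pre-incubated 15 min with compound at room temperature in 100 mM sodium acetate pH 5.5, 5 mM DTT, 0.00005% Triton X-100. Reaction started with 2 uM Z-FR-AMC; AMC fluorescence increase over 60 s gives rate.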
# Cruzain Triton – cruzain (T. cruzi) inhibition with detergent; purified cruzain, Z-FR-AMC fluorescence, 0.01% Triton; Potency, µM, for the others: max response, negative = inhibition, hits mostly inhibitors; hit rate 0.43% among 200,000; P25779;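 note: plate controls were neutral wells for no effect and buffer without enzyme for full effect; nearly all actives have a fitted effect of over 40% in size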
#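 Cruzain (1.5 nM) preincubated 15 min at RT with compound in 100 mM sodium acetate pH 5.5, 5 mM DTT, 0.01% Triton X-100. Reaction started with 2 uM Z-FR-AMC; AMC fluorescence (ex 360/em 450 nm) change over 60 s gave rate.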
# The depositor's hits bear a star; u = inconclusive. Sampled rows, rich in hits. Any-hit rate of the full collection: about 2.6%. Calls come from the whole dose curve; as a rule, active = well fitted curve in the direction sought with a large enough effect; inconclusive = small, poorly fitted or top-dose-only effect, or another doubt; inactive = no such curve, though single readings can be large; an effect the other way counts as inactive or inconclusive. Potency is the fitted concentration of half-maximal effect.
SMILES,Cruzain inh noDet,Cruzain Triton
Cc1cc(=O)c2c(O)c3c(O)cc(O)c4c5c(O)cc(O)c6c(O)c7c(=O)cc(C)c8c1c2c(c34)c(c65)c78,u,-24%
COc1cccc(OC(=O)CSc2nnc(-c3ccccc3OC)o2)c1,5%,-6%
Cc1ccc(S(=O)(=O)c2nnn3c2nc(NCCc2ccccc2)c2sccc23)cc1,0%,0%
COc1cc(C2C(C#N)=C(N)Oc3c2ccc2ccccc32)ccc1OCC(=O)Nc1cccc(C)c1 (stereo unspecified),7.9µM*,-2%
Cc1cccc(-c2cccc(-c3cc(=O)oc4cc5c(cc34)OCO5)c2)c1,35µM*,-1%
Cc1nc(NC(=O)COC(=O)CCc2nc3ccccc3s2)c(Cl)cc1Cl,-6%,-4%
Cc1ncc(CO)c2c1Oc1nc(-c3ccc(F)cc3)nc(SCC(=O)N3CCCCC3)c1C2,3%,-2%
COc1ccc(NC(=O)CN2C(=O)CC(c3ccc(C)c(C)c3)=Nc3ccccc32)cc1OC,u,-10%
CCOC(=O)c1c(NC(=O)C2=C(C)NC(=S)NC2c2ccc(C)cc2)sc(C)c1C (stereo unspecified),20µM*,-8%
Cc1ccc(-c2csc(/C(C#N)=C/Nc3ccccc3SC(F)(F)F)n2)cc1,10µM*,0%
Cc1ccc2nc(SCc3nnc(-c4ccccc4Br)o3)[nH]c2c1,20µM*,-30%
CCOCCCNC(=S)NCCNc1nc2ccc(C)cc2cc1C#N,4%,-3%
O=C(N=Nc1c(O)n(Cc2ccccc2)c2ccccc12)c1ccc(O)cc1,u,-3%
COc1ccc(-n2c(C)cc(-c3csc(NC(=O)c4ccc(S(=O)(=O)N(C)C)cc4)n3)c2C)cc1,10µM*,-1%
O=S(=O)(c1ccc(-c2csc(=Nc3ccc(OC(F)(F)Cl)cc3)n2CCCO)cc1)N1CCCC1,u,-9%
O=C(Oc1ccc(N(Cc2cccs2)C2=NS(=O)(=O)c3ccccc32)cc1)c1ccccc1,u,2%
Cc1ccc(NC(=O)CCCc2nnc3n(C)c(=O)c4sccc4n23)cc1C,4%,3%
COc1ccccc1NC(=O)CN1C(=O)CC(c2ccc(C)c(C)c2)=Nc2ccccc21,-17%,-8%
COc1ccc2c(c1)O[C@@H](c1cccc(C(F)(F)F)c1)[C@H](OC(=O)N[C@H](C)C1CCCCC1)C2=O,-1%,-1%
COc1ccc(/C=N/NC(=S)Nc2ccccc2)cc1COc1ccc(F)cc1F,7.9µM*,-5%
CC(=O)c1ccc(NC(=O)c2nc(-c3ccccc3)n(-c3ccc(C)cc3)n2)cc1,8%,-5%
O=C(CSc1nc2c(oc3ccccc32)c(=O)n1-c1ccccc1)Nc1ccc(F)c(Cl)c1,-3%,-4%
O=C(Oc1ccc(N(Cc2cccs2)C2=NS(=O)(=O)c3ccccc32)cc1)c1ccccc1Cl,10µM*,1%
Cc1cc2cc(CNC(=O)c3ccc4c(c3)OCO4)ccc2n1C,20µM*,-2%
Oc1ccccc1/C=N/Nc1ccnc(SCc2ccccc2)n1,20µM*,-6%
SMILES,Cruzain inh noDet,Cruzain Triton
O=S(=O)(Nc1ccc2c(c1)nc1n2CCN(Cc2ccccc2)C1)c1ccccc1,u,-5%
CCOc1ccc2nc(/N=C/c3nc(-c4ccc(Br)cc4)oc3O)sc2c1,7.9µM*,2%
COc1ccc(-n2c(=O)c3ccc(C(=O)NCc4ccc(C)cc4)cc3n(Cc3ccc(F)cc3Cl)c2=O)cc1,-11%,-2%
CCOC(=O)c1c(-c2ccc(OC)cc2)csc1NC(=O)CCN1C(=O)c2ccccc2C1=O,16µM*,-3%
Cc1ccc(C)c(Cn2c(=O)n(CCCCC(=O)NCc3ccc4c(c3)OCO4)c(=O)c3ccccc32)c1,-2%,-2%
COc1ccc(N2C(=O)CSC23C(=O)N(CC(=O)NC2CCCCC2)c2ccccc23)cc1 (stereo unspecified),0%,-2%
COc1ccccc1NC(=O)c1oc2ccccc2c1NC(=O)Cc1cccs1,-12%,-2%
COc1cccc(C(=O)N2CCc3c([nH]c4ccccc34)C2c2ccc(SC)cc2)c1 (stereo unspecified),19%,5%
COCc1nnc(NC(=O)CCC2CCCCC2)s1,-5%,2%
COc1ccc(/C=C/C(=O)Oc2cccc(/C=N/NC(=O)c3cccc(F)c3)c2)cc1,u,1%
COc1ccc(NC(=O)C2(c3ccc(NC(=O)c4ccc(OC)cc4)cc3)CCCC2)cc1,7.9µM*,0%
CCc1ccc(N2CSC3=C(C#N)C(c4cccs4)CC(=O)N3C2)cc1 (stereo unspecified),u,-8%
CC1=NN(c2nc(-c3ccc(Cl)cc3)cs2)C(=O)C1,7.9µM*,-19%
CCN(C(=O)c1cc2c(=O)oc3ccccc3c2s1)c1ccccc1F,-8%,0%
N#C/C(=C\Nc1ccccc1SC(F)(F)F)c1nc(-c2ccc(F)cc2)cs1,-3%,5%
Cc1ccc(CNC(=O)c2cc3c(=O)n4cccc(C)c4nc3n(CC3CCCO3)c2=N)cc1 (stereo unspecified),u,-4%
COc1ccc(N(Cc2cccs2)C(=O)COc2cc(C)c(Cl)c(C)c2)cc1,4%,-8%
Cc1ccc(Cl)cc1NC(=O)C1CCCN(S(=O)(=O)c2c(C)noc2/C=C/N(C)C)C1 (stereo unspecified),7%,-9%
N#Cc1nc(Cc2cccc3ccccc23)oc1N1CCOCC1,8%,-3%
CCc1ccc(-c2cn3c(n2)sc2cc(C(=O)NC4CCCCC4)ccc23)cc1,4%,-2%
Cc1ccccc1CNC(=O)c1c(C)oc2c1C1=NCCN1C=N2,-1%,-1%
CN(C)c1ccc(N=Cc2nc(-c3ccccc3)oc2OC(=O)c2ccccc2)cc1,u,-14%
CCNc1ccc(C(=O)OCC(=O)c2cc(C)n(Cc3ccc4c(c3)OCO4)c2C)cc1[N+](=O)[O-],16µM*,-3%
O=C(N/N=C\c1ccc2c(c1)OCO2)c1ccco1,0%,-8%
O=C(CCC1N=C2c3ccccc3N=C(SCc3ccc(F)cc3)N2C1=O)NCCc1ccccc1 (stereo unspecified),u,-3%
SMILES,Cruzain inh noDet,Cruzain Triton
Cc1ccc(Cn2c(CNC(=O)Cc3cccc([N+](=O)[O-])c3)nc3cccnc32)cc1,3%,-1%
CCOc1ccc(S(=O)(=O)NCCC(=O)OCN2C(=O)c3ccccc3C2=O)cc1,-8%,-7%
Cc1ccc(NC(=O)Cn2c(O)c(N=NC(=O)c3cc4ccccc4cc3O)c3ccccc32)cc1,10µM*,-9%
CCCCc1ccc(NC(=O)COc2cccc3c(=O)n(C)ccc23)cc1,20µM*,-2%
O=C(Nc1nnc(CSCc2ccc(F)cc2)s1)c1ccc([N+](=O)[O-])cc1,25µM*,-4%
COC(=O)c1ccc(NC(=O)CC2C(=O)N(c3ccc(F)cc3)C(=O)N2Cc2ccc(OC)cc2)cc1 (stereo unspecified),5%,0%
Cc1sc(NC(=O)c2cccs2)nc1-c1ccccc1,2%,-8%
Cc1ccc(N2CCN(S(=O)(=O)c3ccc4[nH]c5c(c4c3)CCCCC5)CC2)c(C)c1,3.2µM*,3%
Cc1ccc([C@@]2(C)CC/C(=N/N=C3\CC[C@](C)(c4ccc(C)c(C)c4)c4cc(C)c(C)cc43)c3cc(C)c(C)cc32)cc1C,0%,-1%
CSc1nc(NC(C)C)nc(NC(C)C)n1,-8%,3%
CCOC(=O)c1ccc(-c2c(C)cc3oc(=O)cc(-c4ccccc4)c3c2C)cc1,4.5µM*,3%
O=C1c2cccnc2-c2ncccc21,-4%,-3%
CCCCOc1ccc(CNC(=O)NS(=O)(=O)c2ccc(OCC(C)C)cc2)cc1,7.9µM*,7%
Cc1csc(NC(=O)Nc2ccc(Cl)cc2)n1,u,0%
CCCCn1c2ccc(F)cc2c2nnc(SCCN3CCCCC3)nc21,u,16µM*
